Counter-ions that a name gives are not always drawn.
Tested on: Saccharomyces cerevisiae
Experiment: fraction of cells in G1 phase (DNA content, flow cytometry); higher = more cells with unreplicated DNA (G1 delay)
Settings: temperature: 30 C; YPD; JTY2953 pdr5 snq2 (sensitized); drug added to: cultures diluted from stationary phase; 6-7 h
In short: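 S. cerevisiae in YPD at 30°C was dosed with library drugs, using a final 20 µg/ml for sensitized JTY2953 diluted 1∶200 from overnight and fixed at 6–7 h, or dosing dividing JTY2953 (fixed at 6 h) and BY4741 (fixed at 4.33 h). Ethanol-fixed, SYTOX Green-stained cells were read by flow cytometry (10,000 events). The G1 fraction is taken as the Dean-Jett-Fox G1 peak area divided by the G1 and G2/M areas combined.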

Structure (SMILES)	fraction of cells in G1 phase
C/C=C/c1ccc(OC)cc1 [Anethole, trans-] (134.947 µM)	0.525
CS(=O)(=O)c1ccc(C2=C(c3ccccc3)C(=O)OC2)cc1 [Rofecoxib] (63.6208 µM)	0.536
CC(=O)OCC[N+](C)(C)C [Acetylcholine Cl] (136.789 µM)	0.483
COC(=O)C1=C(C)NC(C)=C(C(=O)OCCN(C)Cc2ccccc2)C1c1cccc([N+](=O)[O-])c1 (stereo unspecified) [Nicardipine] (38.7597 µM)	0.5
CCn1cc(C(=O)O)c(=O)c2cc(F)c(N3CCNC(C)C3)c(F)c21 (stereo unspecified) [Lomefloxacin HCl] (56.9223 µM)	0.489
CC(C(=O)O)c1cccc(C(=O)c2ccccc2)c1 (stereo unspecified) [Ketoprofen] (78.6509 µM)	0.502
Cc1ccc(N(CC2=NCCN2)c2cccc(O)c2)cc1 [PhentolamineHCl] (62.9327 µM)	0.505
CC[C@]1(O)C[C@H]2CN(CCc3c([nH]c4ccccc34)[C@@](C(=O)OC)(c3cc4c(cc3OC)N(C=O)[C@H]3[C@@](O)(C(=O)OC)[C@H](OC(C)=O)[C@]5(CC)C=CCN6CC[C@]43[C@@H]65)C2)C1 [Vincristine sulfate] (24.243 µM)	0.481
CCN[C@H]1C[C@H](C)S(=O)(=O)c2sc(S(N)(=O)=O)cc21 [Dorzolamide] (61.6443 µM)	0.499
CCOC(=O)[C@H](CCc1ccccc1)N[C@@H](C)C(=O)N1Cc2ccccc2C[C@H]1C(=O)O [Quinapril HCl] (45.6071 µM)	0.482
CCCCC1C(=O)N(c2ccccc2)N(c2ccccc2)C1=O [Phenylbutazone] (64.8543 µM)	0.499

— the supplement of paper PMC3342239
